Source: ChEMBL document CHEMBL3988442, “University of Dundee, Small-Polar-MMV Screening Library” (2021)
Where “and” joins values, the source holds several entries; their conditions need not be identical. Identical values can stand only once. The whole screen tested about 34,000 compounds, of which about 290 (0.85%) showed an effect of 50% or more. This is one part of a sample in which strong results are shown more often than they occur.

Test system: Plasmodium falciparum
Assay: Plasmodium falciparum sporozoite viability assay
Format: functional, organism-based
Parameters: scale not given: in the data most compounds retested in dose-response had high values

Structure (SMILES) | Percent Effect [%] | Percent Effect (10 mM as filed; unlikely as a test dose)
C[C@H]1C(=O)NC[C@H]2CN(Cc3cccc(F)c3)C[C@H]21.O=C(O)C(F)(F)F | -1.083 | –
c1ccc2oc(CN3CCCC3Cn3cncn3)nc2c1 (configuration not stated) | 3.888 | –
O=C(C1CC1)N1CCc2nc(C3CCN(C(=O)C4CC4)C3)nc(O)c2C1 (configuration not stated) | 2.355 | –
Cc1cc(C)n(CC2CCCN2C(=O)CCc2ccncc2)n1 (configuration not stated) | 1.423 | –
Cc1cc(CN2CCC3(CC2)C(=O)NCCN3CC2CC2)oc1C | -0.5945 | –
Cc1[nH]/c(=N\C(=O)c2csc(NC3CC3)n2)sc1C | – | 50.71% and 20.82% and 44.18%
Cc1cc(C(=O)O)cc(S(=O)(=O)Nc2ccc3c(c2)OCCO3)c1C | – | 24.31% and 12.71% and 29.08%
CN(C)c1ccc(CC2COCCN(Cc3nccn3C)C2)nn1 (configuration not stated) | -1.339 | –
CC(C)c1n[nH]c(C2CN(C(=O)c3cc(C4CC4)on3)CCO2)n1 (configuration not stated) | -9.758 | –
CN1CCN(Cc2ccc(-c3ccc(-c4ccn[nH]4)cc3)nc2)CC1 | – | 56.12% and 32.6%
COc1ccc(S(=O)(=O)N2CCN(C)c3ncccc3C2)cc1.O=C(O)C(F)(F)F | 6.245 | –
COc1ccc(C(=O)N(C)Cc2c(C)noc2C)cn1 | 8.528 | –
Cc1nnc2n1CCN(C(=O)c1cc(C)n(-c3ccccc3)c1C)C2 | – | 80.6% and 90.57% and 75.3%
Clc1cc(CN2CCCCC2Cn2cncn2)c2ncccc2c1 (configuration not stated) | -10.63 | –
CN(CC(=O)NCC(F)(F)F)Cc1nc2c(s1)CCCC2 | – | 29.9% and 31.57%
O=S(=O)(c1ccccc1)N1CCC[C@]2(C[C@H](OCC3CC3)CO2)C1 | -0.3567 | –
CN1CCN(C2CCN(c3ccnc(-c4ccccc4)n3)CC2)C1=O | – | -12.56% and 9.01% and -14.11%
O=C(NCC1CCCCC1)NC1CCCc2c1cnn2CCO (configuration not stated) | – | 38.6% and 33.33% and 56.01%
CC(=O)N1N=C(c2cccs2)OC1C(=O)Nc1ccc(C)cc1 (configuration not stated) | -16.37 | –
COc1cccc(CN2CCCCCC2c2cccc(C)c2)c1O (configuration not stated) | – | 44.13% and 43.49% and 59.81%
CCOc1ccnc(N[C@@H](Cc2ccccc2)C(N)=O)n1 | 0.8772 | –
CCn1c(N)nc2cc(C(=O)NCc3ccccc3Cl)cnc21 | – | -6% and 9.799% and 1.435%
CCN1CCN(c2ccc(CNC(=O)Cc3c(C)noc3C)cn2)CC1 | 9.727 | –

Structure (SMILES) | Percent Effect [%] | Percent Effect (10 mM as filed; unlikely as a test dose)
Cc1ccc2c(c1)C(=O)NCC1(CCN(C(=O)c3cc(C)no3)CC1)O2 | 21.42 | –
Cc1nc(N(CCC(N)=O)Cc2ccccc2)c2nc(C)oc2n1 | 2.982 | –
O=C1NC(=O)c2c3c(nc(O)c21)CCCC3 | – | -19.04% and -16.96% and 3.732%
O=C(c1ccc(-c2cccc3c2CCNC3)o1)N1CCCCC1 | -26 | –
COc1cc(N2C[C@@H]3COC[C@]3(COCc3ccccn3)C2)ncn1.O=C(O)C(F)(F)F.O=C(O)C(F)(F)F | 7.967 | –
CCn1c(C)cc(C(=O)N2CCc3nnc(N)cc3C2)c1C | – | -3.903% and -4.783% and -13.87%
Cc1ccsc1-c1cccc(-c2ccn(CC3CCNC3)n2)c1 (configuration not stated) | – | 75.23% and 72.27% and 75.29%
CCOC(=O)C1CCN(C(=O)c2cnn(-c3ccc(C)cc3)c2N)CC1 | -31.22 | –
Cc1cc(CN2CCCC(c3cc(C(F)(F)F)[nH]n3)C2)no1 (configuration not stated) | 9.793 | –
O=C1CN(c2ccc(CNC(=O)NCCO)cc2)CCN1 | 1.887 | –
CC(=O)N1CCCC1(C)c1nc(C)no1 (configuration not stated) | 0.7282 | –
CC1CN(c2ccccc2Cl)C(=O)CN1C(=O)c1c[nH]c(=O)c(Cl)c1 (configuration not stated) | 1.644 | –
OCCN1CCN(Cc2coc(-c3cccc(Cl)c3)n2)CC1 | -3.989 | –
CCC1c2ccsc2CCN1C(=O)NCc1ccc(C)nc1 (configuration not stated) | 6.154 | –
Cc1cccc(NC(=O)c2cnc(C3CCCNC3)cn2)n1 (configuration not stated) | – | 4.473% and -18.26% and -18.86%
Cn1cc(CCC(=O)NS(=O)(=O)N2CCCc3ccccc32)cn1 | – | 95.69% and 93.95% and 93.94%
Nc1cccc(C2CN(C(=O)CN3CCOCC3)CCO2)n1 (configuration not stated) | 3.517 | –
Cn1cc(N2CCCC(NCc3cccc4c3OCCCO4)C2)cn1 (configuration not stated) | 11.2 | –
C[C@@H]1CN(Cc2ccccn2)C[C@]12CCN(Cc1cccnc1)C2=O.O=C(O)C(F)(F)F.O=C(O)C(F)(F)F.O=C(O)C(F)(F)F | -3.791 | –
COCC(=O)N1CC[C@@H]2O[C@H](COCc3ccncc3)CC[C@@H]21.O=C(O)C(F)(F)F | -3.886 | –
Cc1ccc(-c2nc(CN3CCCC3Cn3cc(C)cn3)no2)cc1 (configuration not stated) | -11.03 | –
Cl.Cn1ncc2c1CCCC2NCc1cccc(F)c1 (configuration not stated) | -6.761 | –
O=C(Cn1cccc2cc(-c3ccc(F)cc3)nc1-2)N1CCC(O)CC1 | -1.811 | –

Structure (SMILES) | Percent Effect [%] | Percent Effect (10 mM as filed; unlikely as a test dose)
O=C(c1cn(-c2cccc(Cl)c2F)nn1)N1CCCSCC1 | – | -42.82% and -45.17%
c1csc(-c2noc(CN3CCc4cncnc4C3)n2)c1 | – | 24.87% and 17.34% and 36.23%
O=C(Nc1cccnc1)[C@H]1C[C@H]2OCC[C@H]2N(C(=O)c2ccsc2)C1.O=C(O)C(F)(F)F | -9.732 | –
O=C(CCc1ccccc1)N1CC(n2cncn2)C1 | 7.531 | –
O=C(CN1CCC(c2cc(=O)n3c(n2)CCCCC3)CC1)N1CCCC1 | -0.7803 | –
COCCC(=O)N1CCCN(Cc2nccn2C(C)C)CC1 | 9.219 | –
CC(NC(=O)NCCCn1cncn1)c1ccc2c(c1)CC(=O)N2 (configuration not stated) | 3.485 | –
c1ccc2sc(N3CCOC(Cn4cccn4)C3)nc2c1 (configuration not stated) | 9.76 | –
Cc1ccnc(NC(=O)CSCc2cccnc2)c1 | – | 65.53% and 89.16%
CN1CCC(CCc2ccnc(NC(=O)c3ccccn3)c2)CC1 | – | 67.18% and 85.05% and 49.69%
C=Cn1ncc(CN2C[C@@H]3CCCN3C[C@H]2Cc2ccccc2)c1C | -1.399 | –
CN(C)CCN1Cc2ncn(C)c2C(COCC(=O)N(C)C)C1 (configuration not stated) | 10.44 | –
Cc1csc(CNC(=O)N2CCN(Cc3cc(C)on3)CC2)n1 | 3.68 | –
COc1c(CNC(c2ccccc2)c2nccn2C)c(C)nn1C (configuration not stated) | 11.35 | –
CCn1cnnc1C1CCN(C(=O)COCCc2ccccc2)CC1 | – | -3.699% and -24.35% and -22.69%
Fc1cccc(Cc2cncc(C3CCCN3C3CCOCC3)n2)c1 (configuration not stated) | -10.3 | –
COC1COC2(CCN(CC3CCOCC3)CC2)C1.O=C(O)C(F)(F)F (configuration not stated) | 2.7 | –
CC(C)C(=O)N(C)CC(=O)Nc1ccc(Br)cn1 | 14 | –
Cc1ccc2c(c1)CN(C(=O)c1cnc(C)cn1)C(CN(C)C)CO2.Cl (configuration not stated) | -2.552 | –
c1cncc(-c2noc(CN3CCc4cncnc4C3)n2)c1 | 1.959 | –
c1csc(-c2nc(CN3CCOC(Cn4cncn4)C3)cs2)c1 (configuration not stated) | – | 44.25% and 56.8% and 40.33%
OC[C@@H]1CCCN1c1ccc(-c2nc(COc3ccccc3)no2)cn1 | 3.859 | –
CSCC[C@H](N)c1nnc(SCc2cc(C)ccc2C)o1.Cl | -8.516 | –

Structure (SMILES) | Percent Effect [%] | Percent Effect (10 mM as filed; unlikely as a test dose)
CC(C)c1ncc2c(n1)CN(Cc1nc(-c3ccsc3)no1)CC2 | 18.76 | –
Cn1cncc1CN1CCC(O)(Cn2nc(-c3cccs3)oc2=O)CC1.O=C(O)CC(O)(CC(=O)O)C(=O)O | -17.63 | –
CC(Nc1nccc(CCC(F)(F)F)n1)c1nc(-c2ccccn2)no1 (configuration not stated) | – | 60.54% and 52.08%
CC(C)(C)n1cc(NCc2cscn2)cn1 | 16.3 | –
CN1CCC(c2cccc(NCc3nccn3C)n2)CC1 | – | 4.151% and -3.748% and -15.94%
COCc1noc(-c2ccc(N3CCC[C@H]3CO)nc2)n1 | – | 100.4% and 89.16% and 80.89%
COc1ccc(CN2CCN(C(C)=O)CC3(CC(=O)N(C)C3)C2)cc1.O=C(O)C(F)(F)F (configuration not stated) | 6.785 | –
CCC(=O)Nc1ccc(N2CCC(OC)CC2)c(C(F)(F)F)c1 | 1.93 | –
CCc1ccc(C(=O)Nc2cccc(CN3CCCC3C(N)=O)c2)cc1 (configuration not stated) | -39.95 | –
Cc1noc(C2CCN(C(=O)c3ccc(N(C)C)nc3)CC2)n1 | 4.187 | –
Cl.NC[C@H]1CC[C@H](c2c(C(N)=O)sc3ccccc32)CC1 | -7.353 | –
Cc1ccc(CN2CCCC(c3cncc(C)n3)C2)cn1 (configuration not stated) | 7.699 | –
O=C(NCC1CCCO1)c1nc2c(s1)CCCN2C(=O)C1CC1 (configuration not stated) | -5.565 | –
CCn1cc(NC(=O)NCC(c2cccc(OC)c2)N(C)C)cn1 (configuration not stated) | – | 18.25% and 14.26% and 26.58%
Cc1cnn(CC2CN(Cc3nc4ccccc4s3)CCO2)c1 (configuration not stated) | – | 55.85% and 70.99% and 46.92%
O=C(Cn1cnc2cc3c(cc21)OCCCO3)NC1CCCCC1 | – | 58.19% and 56.08% and 47.01%
N#Cc1ccc(NCCC(=O)N2CCCc3ccccc32)nc1 | -11.08 | –
CC(=O)N1N=C(c2ccccc2)OC1C(=O)NCCc1ccc(C)cc1 (configuration not stated) | -14.76 | –
Cc1nn(C)c(Cl)c1C1CCCN1C(=O)c1cnn(C)c1C1CC1 (configuration not stated) | 4.376 | –
COc1ccc2cc(C(=O)N3CCCC(n4ccnc4C)C3)[nH]c2c1 (configuration not stated) | -4.765 | –
CCn1c(C)nc2cc(NC(=O)CC3CCCCO3)ccc21 (configuration not stated) | – | 43.93% and 40.46% and 65.03%
Cc1cc(C(=O)N2CCN(c3ncc4c(n3)CCOC4)CC2)sc1C | -7.443 | –
COCCN(C(=O)c1ccccn1)c1nc2c(s1)CCc1c-2cnn1C | – | 80.83% and 57.64% and 71.31%
